Reference: PubChem BioAssay AID1159580 (chemical genetic matrix, 2015)
Screen size: about 5,500 compounds; about 2,000 (36%) were called active. Not shown: some 18% with an inconclusive outcome. Rule as the data show it: active = normalized growth mostly below about 0.91 (no sharp cut-off); inconclusive = no clear call, values can overlap the other calls; inactive = mostly above about 0.92. The list shows a part of the results.

Experiment: chemical genetic growth profiling, strain panel (AID 1159580);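 also: tested at 20 µM; growth read once vehicle control cultures reached saturation at 30 °C; 1 = growth at the plate median or of vehicle wells; lower values mean less growth of the strain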
Conditions: S. cerevisiae deletion strains, growth OD

Measured: normalized growth

COc1ccc(Oc2cc(C)nc3ccccc23)cc1
inactive: locus YAL013W, strain DEP1, hits give low values 1.01 | locus YBR229C, strain ROT2, hits give low values 1 | locus YDL101C, strain DUN1, hits give low values 1.02 | locus YDL134C, strain PPH21, hits give low values 0.989 | locus YDR150W, strain NUM1, hits give low values 1.02 | locus YGR078C, strain PAC10, hits give low values 1.01 | locus YHR087W, strain rtc3, hits give low values 0.999 | locus YJR043C, strain POL32, hits give low values 1 | locus YJR075W, strain HOC1, hits give low values 1.02 | locus YLR058C, strain SHM2 (second series), hits give low values 1 | locus YML094W, strain GIM5, hits give low values 0.941 | locus YMR219W, strain ESC1, hits give low values 1.01 | locus YMR263W, strain SAP30, hits give low values 1.02 | locus YNL153C, strain GIM3, hits give low values 0.991 | locus YNL298W, strain CLA4 (second series), hits give low values 0.876 | locus YNL322C, strain KRE1, hits give low values 1.01 | locus YNR030W, strain Alg12, hits give low values 0.967 | locus YPL055C, strain LGE1, hits give low values 1.02
active: locus YEL061C, strain CIN8, hits give low values 0.884 | locus YHR030C, strain SLT2, hits give low values 0.269 | locus YKL190W, strain CNB1, hits give low values 0.906 | locus YLR039C, strain RIC1, hits give low values 0.606 | locus YLR085C, strain ARP6, hits give low values 0.527 | locus YLR262C, strain YPT6, hits give low values 0.701 | locus YPL241C, strain CIN2, hits give low values 0.845 | locus YPR135W, strain CTF4, hits give low values 0.397
